“And” between values parts separate entries of the source, which are not always exact repeats. Equal entries are not always repeated. Results filed as inconclusive are left out. A number with no mark means an inactive call. The source made the active and inactive calls. Calls follow the shape of the dose curve; as a rule, active = well fitted cell-killing curve with a large enough effect; inconclusive = small, poorly fitted or top-dose-only effect; inactive = flat fitted curve, though single readings scatter.
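Also: cells exposed to compound for 40 hours.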

The first assay can be described thus: Cell Viability - H-4-II-E (AID 543). Also: % is scaled to controls: 0 for no effect and ±100 for the full control effect; nearly all actives have a fitted effect of over 35% in size. Conditions: H-4-II-E rat hepatoma viability; series mostly up to 92.2 µM; activity change, negative = cytotoxic: at the top concentration. Put shortly: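 AC50 from Hill-modelled qHTS concentration-response curves. H-4-II-E rat hepatoma cells in complete medium, 40 hr exposure at 37 °C, viability by CellTiter-Glo ATP luminescence.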
On to `CCNc1nc(Cl)nc(NC(C)C)n1`, for which the “activity change, negative = cytotoxic” value was -13.5%.
On the same count and under the same terms, then `ClC1=C(Cl)C2(Cl)C3C4CC(C5OC45)C3C1(Cl)C2(Cl)Cl` (stereo unspecified), with -21.8%.
As to `ClC(Cl)=C(c1ccc(Cl)cc1)c1ccc(Cl)cc1`, the Potency result is “inactive”.
Same read-out and setting: the value for `O=C(O)COc1ccc(Cl)cc1Cl` was “inactive”.
As for `COC(=O)NC(=S)Nc1ccccc1NC(=S)NC(=O)OC`, the “activity change, negative = cytotoxic” value was -21.6%.
Still for that read-out and setting: the value for `C/C=C/c1ccc2c(c1)OCO2` was -4.5%; that for `COP(=S)(OC)Oc1ccc([N+](=O)[O-])cc1` was -9.67%.
The same measure, in the same setting: the value for `O=S1OCC2C(CO1)C1(Cl)C(Cl)=C(Cl)C2(Cl)C1(Cl)Cl` (stereo unspecified) was -25.9%.
Still for that read-out and setting: then `C=CCc1ccc(OC)cc1`, with 2.51%; and `ClC1=C(Cl)C2(Cl)C3C(Cl)C=CC3C1(Cl)C2(Cl)Cl` (stereo unspecified), with -11.2%; and `CNC(=O)O/N=C/C(C)(C)SC`, with 0.607%.
As to `c1ccc(N=Nc2ccccc2)cc1`, the “activity change, negative = cytotoxic” value was -2.05%.

Another assay in a line: Cell Viability - SH-SY5Y (AID 544).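 Also: 0% = DMSO alone and -100% = 100 µM tamoxifen; nearly all actives have a fitted effect of over 55% in size.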 The following applies: SH-SY5Y neuroblastoma cell viability; viability change, negative = cytotoxic: at 92.2 µM (top of the series). Put shortly:
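Quantitative HTS in SH-SY5Y neuroblastoma cells, 40 hr treatment at 37 °C, ATP content by luciferase luminescence; AC50 from Hill fits.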
Take `CCNc1nc(Cl)nc(NC(C)C)n1`: the “viability change, negative = cytotoxic” value is 11.4%.
Same read-out and setting: the value for `ClC1=C(Cl)C2(Cl)C3C4CC(C5OC45)C3C1(Cl)C2(Cl)Cl` (stereo unspecified) was -12%.
As to `ClC(Cl)=C(c1ccc(Cl)cc1)c1ccc(Cl)cc1`, the Potency entry is “inactive”.
On to `ClC1=C(Cl)C2(Cl)C3C4C=CC(C4)C3C1(Cl)C2(Cl)Cl` (stereo unspecified), for which the “viability change, negative = cytotoxic” value is -19.9%.
On to `O=C(O)COc1ccc(Cl)cc1Cl`, for which the Potency result is “inactive”.
Regarding `C/C=C/c1ccc2c(c1)OCO2`, the “viability change, negative = cytotoxic” value was 2.2%.
Same read-out and setting: then `COP(=S)(OC)Oc1ccc([N+](=O)[O-])cc1`, with -10.1%; and `C=CCc1ccc(OC)cc1`, with -3.3%; and `ClC1=C(Cl)C2(Cl)C3C(Cl)C=CC3C1(Cl)C2(Cl)Cl` (stereo unspecified), with -18.8%.
Consider `CNC(=O)O/N=C/C(C)(C)SC`, for which the “viability change, negative = cytotoxic” value is 0.83%.
On the same count and under the same terms, the value for `c1ccc(N=Nc2ccccc2)cc1` was 9.06%.

Another assay is described as follows: Cell Viability - Renal Proximal Tubule (AID 545).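 Also: 0% = DMSO only and -100% = 100 µM tamoxifen; nearly all actives have a fitted effect of over 40% in size.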 Conditions: renal proximal tubule cells viability; at 91.7 µM (top of the series), primary cells of rat origin unless noted. The procedure, abridged:
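Primary rat renal proximal tubule cells (1000/well) were treated with compounds for 40 hr at 37 °C in complete medium. Intracellular ATP was measured by CellTiter-Glo luminescence, and AC50 values came from Hill-equation fits of concentration-response data.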
Consider `CCNc1nc(Cl)nc(NC(C)C)n1`, for which the activity change, negative = cytotoxicity was -6.93% [at 91.7 µM].
On the same count and under the same terms, then `ClC1=C(Cl)C2(Cl)C3C4CC(C5OC45)C3C1(Cl)C2(Cl)Cl` (stereo unspecified), with -5.71% [at 91.7 µM].
Same read-out and setting: the value for `CCOCN(C(=O)CCl)c1c(C)cccc1CC` was -103% (active); that for `ClC(Cl)=C(c1ccc(Cl)cc1)c1ccc(Cl)cc1` was -4.32% [at 91.7 µM] and -7.69% [at 91.7 µM].
As for `ClC1=C(Cl)C2(Cl)C3C4C=CC(C4)C3C1(Cl)C2(Cl)Cl` (stereo unspecified), the activity change, negative = cytotoxicity was 4.94% [at 91.7 µM].
Still for that read-out and setting: the value for `COC(=O)NC(=S)Nc1ccccc1NC(=S)NC(=O)OC` was -14.2%; that for `C/C=C/c1ccc2c(c1)OCO2` was -9.95% [at 91.7 µM].
Same read-out and setting: the value for `COP(=S)(OC)Oc1ccc([N+](=O)[O-])cc1` was -3.77% [at 91.7 µM].
Same read-out and setting: then `O=S1OCC2C(CO1)C1(Cl)C(Cl)=C(Cl)C2(Cl)C1(Cl)Cl` (stereo unspecified), with -22.1% [at 91.7 µM]; and `C=CCc1ccc(OC)cc1`, with -9.51% [at 91.7 µM]; and `ClC1=C(Cl)C2(Cl)C3C(Cl)C=CC3C1(Cl)C2(Cl)Cl` (stereo unspecified), with -2.85%.
For the compound `CNC(=O)O/N=C/C(C)(C)SC`, the activity change, negative = cytotoxicity is -3.02% [at 91.7 µM].
Take `c1ccc(N=Nc2ccccc2)cc1`: the activity change, negative = cytotoxicity was -6.36%.

(Values after PubChem BioAssay (NCATS).)
